Screening data from PubChem BioAssay.
Most compounds without a hit are left out; they make up all but 3.6% or so of the library.
Pf apPOL block: Pf-apPOL DNA polymerase inhibition. AID 1794808. inhibition, % at 10 µM. 210,000 compounds, 0.25% hits. Recombinant Pf-apPOL, molecular beacon fluorescence, 1.5 h
mHTT-CaM PPI inh: inhibitors of human mutant huntingtin-calmodulin interaction; P42858; AlphaScreen His-mHTT/GST-CaM binding, luminescence; inhibition, % at 15 µM; 190,000 compounds, 3.6% hits
Large screens that a line does not name were inactive. Rule as the data show it: active = inhibition above about 50%; inactive = the rest.

O=C1OC(c2ccc(Cl)cc2Cl)=N/C1=C\c1ccco1	none
O=C(Nc1cccc(O)c1)c1nn2c(C(F)(F)F)cc(-c3ccco3)nc2c1Br	mHTT-CaM PPI inh 61
CCOc1ccc(NC2=C(N3CCCCC3)C(=O)c3ccccc3C2=O)cc1	mHTT-CaM PPI inh 96
Cc1cccc(CNC(=O)C2CCN(c3cncnc3N3CCCC3)CC2)c1	none
COc1ccc(C(=O)NC(Nc2ccc([N+](=O)[O-])cc2)C(Cl)(Cl)Cl)cc1 (stereo not given)	none
CC1CCCCN1C(=O)NC1CCCCC1 (stereo not given)	none
O=C(CNS(=O)(=O)c1ccc(Br)s1)NC1CCCCC1	none
CCN1CCN(C(=O)c2ccccc2N2CCC(NC(=O)C(C)(C)C)CC2)CC1	none
COc1cc(C)c(S(=O)(=O)n2cnc3cc(C)c(C)cc32)cc1C	mHTT-CaM PPI inh 67.0
CCCCCCSc1nnc(-c2ccco2)c(-c2ccco2)n1	mHTT-CaM PPI inh 90
CCOC(=O)C1CCC(CNC(=O)N2CC3CCCN3c3ccccc32)CC1 (stereo not given)	mHTT-CaM PPI inh 66
Fc1ccc(CNc2ncnc3ccccc23)cc1	none
CCOc1ccc(C(=O)Nc2cccc(C)n2)cc1OCC	none
Cc1ccccc1OCC(=O)Nc1ccc2oc(-c3ccncc3)nc2c1	mHTT-CaM PPI inh 69.8
CCCC1(C)N=C(c2ccc(Cl)cc2)CC(c2cccc(OC)c2O)N1 (stereo not given)	mHTT-CaM PPI inh 88.0
CCOc1ccccc1NC(=O)c1c(NC(=O)CNCC2CCCO2)sc2c1CCC2 (stereo not given)	none
CCOc1ccccc1C1CC(c2ccc(Br)cc2)Nc2nc(N)nn21 (stereo not given)	mHTT-CaM PPI inh 99.4
COc1ccc(CN2CCN(C(=O)c3ccncc3)CC2)cc1Br	none
CCCCCCCCCn1cc[n+](CCCCCCCCC)c1C	mHTT-CaM PPI inh 100 (no result: Pf apPOL block)
c1ccc(-c2nnc(-c3ccccn3)nc2-c2ccccc2)cc1	none
COc1cccc(/C=C2\Cc3ccccc3C2=O)c1OC	none
CCCCOc1ccc(C2C3CCCC=C3C(C#N)=C(N)C2(C#N)C#N)cc1 (stereo not given)	mHTT-CaM PPI inh 55.0
COc1ccc(C(NC(=O)c2cccc(OC)c2)c2cc(Cl)c3cccnc3c2O)cc1 (stereo not given)	none
c1ccc(OCCOc2ccc(-c3cc(C4CCNCC4)[nH]n3)cc2)cc1	mHTT-CaM PPI inh 62
CCCCN(CC)S(=O)(=O)c1ccc(C(=O)Nc2nnc(CC)o2)cc1	none
COc1ccc([C@H]2C=C3CNS(=O)(=O)[C@H]3C[C@H]2OC(=O)c2cccc(C)c2)cc1	mHTT-CaM PPI inh 82
CN(C)c1ccc(CNC(=O)c2cn3cc(Cl)ccc3n2)cc1	none
Cc1ccc(CNC(=O)c2ccc3c(c2)Sc2ncccc2C(=O)N3C)cc1	none
CCc1ccc(CN2CCc3nc(N4CCN(CC)CC4)ncc3C2)cc1	none
CCCC(=O)Nc1c(-c2ccc(C)cc2)nc2cc(C)ccn12	none
O=C(Cc1csc(SCC(=O)c2cccs2)n1)NCc1ccco1	none
CCNC(=O)N1CCC(c2noc(N)c2CC)CC1	none
CCc1ccc2cc(-c3ccc(Cl)cc3)cn2c1	mHTT-CaM PPI inh 59
CCOc1ccc(CN(CCc2ccc3c(c2)OCO3)Cc2cc(OC)c(OC)c(OC)c2)cc1	none
O=C(CC1(c2ccccc2)C(=O)c2ccccc2C1=O)Nc1ccccc1	none
COc1ccc(OC)c(C2C=C(c3cccc(Br)c3)Nc3nnnn32)c1 (stereo not given)	mHTT-CaM PPI inh 56
Cc1ccc(-n2cnc3cc(C(=O)NCc4ccco4)ccc32)cc1Cl	mHTT-CaM PPI inh 79
O=[N+]([O-])c1cc(C(F)(F)F)cc([N+](=O)[O-])c1N1CCCCC1	none
NCCSc1nc2ccccc2s1	none
C=CCOc1ccc(C(O)=C2C(=O)C(=O)N(CCCn3ccnc3)C2c2cccnc2)cc1 (stereo not given)	none
O=C(Nc1nnc(C2CC(=O)N(c3ccc(F)cc3)C2)o1)c1cccc(F)c1 (stereo not given)	none
Cc1cccc(NCc2ccc([N+](=O)[O-])cc2)c1	none
C=CCOc1ccc(C(Nc2ccccn2)c2ccc3cccnc3c2O)cc1 (stereo not given)	mHTT-CaM PPI inh 99
Cc1cc(NC(=O)Cc2cccs2)n(-c2nc(-c3ccc4c(c3)OCO4)cs2)n1	none
Cn1ncc(N2CCCC(C(=O)NCCCc3ccccc3)C2)cc1=O (stereo not given)	none
COC(=O)c1[nH]c2c(c1C)C(=O)CC(C)(C)C2	none (no result: Pf apPOL block)
CCc1ccc(C2=C/C(=C/c3ccc(C)c(OC)c3)C(=O)O2)cc1	none
Cc1ccc(S(=O)(=O)Nc2ccccn2)cc1	none
CCc1c(C)c(C#N)c2nc3ccccc3n2c1NCCCN(C)C	Pf apPOL block 60
